# Test results from PubChem BioAssay AID493179 (National Center for Advancing Translational Sciences (NCATS), 2011).
# Results filed as inconclusive are left out. Calls of active or inactive are those of the source. Calls come from the whole dose curve; as a rule, active = well fitted inhibition curve with a large enough effect; inconclusive = small, poorly fitted or top-dose-only effect; inactive = flat fitted curve, though single readings scatter.
# Test: Secondary Assay for General miRNAs Modulators and/or Inhibitors/Activators of miR-21: miR-30 Firefly Luciferase Assay for second round cherrypicks
# Details: HeLa miR-30 FLuc reporter, luminescence, 48 h
# Text: MLPCN Grant: 1 R21 NS059478-01 Assay Provider: Qihong Huang, The Wistar Institute NCGC Assay Overview: MicroRNAs (miRNAs) are endogenously encoded small (~20-25 nucleotides), nonprotein-coding RNAs that are involved in post-transcriptional repression of target messenger RNAs (mRNAs) (Le and Hannon, 2004). Estimated to be involved in the regulation of 30% of all protein-coding mRNAs (Filipowicz et al., 2008), miRNAs play a significant role in many biological processes including cellular differentiation and tissue development (Ghildiyal and Zamore, 2009). […] Compounds active in the miR-21 FLuc assay were clustered using Leadscope and active chemical series were prioritized based on chemical properties, potential for medicinal chemistry optimization, and SAR. Within each chemical series, representative compounds were re-acquired to test for activity in a secondary assay based on the quality of their CRC, efficacy, and potency. […]
# NCGC Assay Protocol Summary: Reagents: HeLa cells stably expressing firefly luciferase (FLuc) under the control of a CMV promoter (upstream) and a miR-30 binding sequence directly downstream of the gene. […] After a 15 minute incubation to allow for cell lysis, luciferase activity was measured using a ViewLux CCD imager (PerkinElmer), with an average exposure time of 2-12 seconds. […]
compound,measurement,value
O=c1c2ccccc2nc(Cc2ccccc2)n1-c1ccccc1,Potency,20 µM (active)
